According to PubChem BioAssay (NCI):
About 83,000 compounds went through this panel and 20% of them were active in at least one assay; those are over-represented in the sample as a whole.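 Note: values are percent growth. 100 is the growth of untreated cells, values between 100 and 0 indicate rising inhibition; between -100 and 0 indicates cell death.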 A number with no mark means an inactive call. Activity calls are given as the source filed them. Rule for the calls: active = growth percent below 10; inactive = the rest.

Key:
Assay in all cases: NCI-60 one-dose screen, 48 h (100 = growth as untreated, 0 = no growth, -100 = all killed)
Details in all cases: 10 µM unless noted
BT-549 breast = tested on: BT-549 breast
MDA-MB-435 melanoma = tested on: MDA-MB-435 melanoma
MCF7 breast = tested on: MCF7 breast
HCT-116 colon = tested on: HCT-116 colon
HCC-2998 colon = tested on: HCC-2998 colon
KM12 colon = tested on: KM12 colon
SW-620 colon = tested on: SW-620 colon

Compound | growth (BT-549 breast) [%] | growth (MDA-MB-435 melanoma) | growth (MCF7 breast) | growth (HCT-116 colon) | growth (HCC-2998 colon) | growth (KM12 colon) | growth (SW-620 colon)
C#Cc1nc(C2=C(C)/C(=N/OCc3ccccc3)CC2)cs1 | 58.1 | 80.1% | 49.5% | 40.6% | 99.8% | 19.6% | –
CC(C)(C)Nc1nc2c(OCCc3ccccc3)cccn2c1-c1ccccc1Cl | 24 | 7.76% (active) | -10.6% (active) | 2.39% (active) | -0.61% (active) | 4.49% (active) | –
O=C(CSc1nnc(-c2ccc3nc(-c4ccc(Cl)cc4)[nH]c3c2)o1)Nc1ccc(C(=O)/C=C/c2ccc(Cl)cc2)cc1 | 99.6 | 99.9% | 55.2% | 77.8% | 116% | 99.3% | –
O=c1[nH]c2ccc(Cl)cc2cc1CSc1ccccc1Nc1nccc(-c2ccc(Cl)cc2)n1 | 113 | 96.8% | 70.3% | 90.4% | 119% | 92% | –
Clc1ccc2oc3c(NCCCN4CCOCC4)c4ccccc4nc3c2c1 | 67.8 | 22% | 7.12% (active) | 14.8% | 28.9% | 26.5% | –
Cc1cc(C(=O)Nc2sc3c(c2C(N)=O)CCC(=O)C3)ccc1OCCN1CCCCC1 | 129 | 103% | 95.3% | 84.1% | – | 88.7% | 86.5%
CC(C)Sc1nc(Nc2ccc(S(N)(=O)=O)cc2)c(C#N)c(-c2ccc(F)cc2)n1 | 53.3 | – | 31.6% | – | 58.8% | 48.8% | 24.3%
Cn1c(SCC(=O)c2cccs2)nc2ccccc2c1=O | 108 | – | 62.4% | 93.9% | – | 99.1% | 99.7%
CCOC(=O)c1c(Nc2ccccc2)nn2c(N)c(C#N)c(-c3ccc(OC)cc3)nc12 | 52.6 | – | 70.3% | 77.8% | 92.5% | 83% | –
COc1cc(-c2nc3ccc(-c4nnc(SCC(=O)Nc5ccc(C(=O)/C=C/c6ccc(Cl)cc6)cc5)o4)cc3[nH]2)cc(OC)c1OC | 84.4 | – | 59.1% | 81.5% | 120% | 90.9% | 100%
COc1cc(/C=C/C(=O)c2ccc(F)cc2)ccc1Oc1nc(NCCO)nc(N2CCOCC2)n1 | 86.3 | – | 10.2% | 11.3% | 103% | 27.3% | –
C/C(=N\NC(N)=O)c1c(O)sc(=O)[nH]c1=O | 95.3 | – | 93.4% | 91% | 110% | 100% | 97.5%
CCCCCCNC(=O)Oc1ccc(/C(=C(/C)c2ccccc2)c2ccc(OCCN3CCCCCC3)cc2)cc1 | 66.7 | – | 13.6% | 23.8% | 56.7% | 32.3% | -35.2% (active)
O=C1c2c(c3c4cccnc4[nH]c3c3ccc4ccccc4c23)C(=O)N1CCO | 86.8 | – | 30.2% | 60.2% | 101% | – | –
